aDG glyco up: activators of alpha-DG glycosylation, primary screen, uHTS, Pro5-aDG cells, AlphaScreen; actives 0.22% (n = 360,000); AID 624168, 2012; activation, % at 10 µM; alpha-DG glycosylation AlphaScreen (IIH6); 0% Pro5, 100% B10-LARGE cell signal;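 active means activation of at least 8% versus controls, or a plate z-score of at least 8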;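 further: Pro5 are CHO cells carrying HIG-tagged alpha-DG that lacks glycosylation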
EBNA-1 inh: EBNA-1 DNA-binding inhibitors, primary screen, biochemical, fluorescence polarization. actives 0.34% (n = 300,000). inhibition, % at 14.8 µM; in the data active means inhibition above about 28%
ZTA counter: blocks Epstein-Barr virus ZTA, an EBNA-1 counter-screen; ZTA-DNA binding, fluorescence polarization; inhibition, % at 11 µM; actives 0.15% (n = 320,000); AID 2234; in the data active means inhibition above about 33%
NCF1 inh: p47phox/p22phox peptide binding inhibitors, primary screen, biochemical, uHTS, NADPH oxidase regulatory subunit. Neutrophil cytosol factor 1 (Homo sapiens), P14598. fluorescence polarization, 2 h. inhibition, % at 24.7 µM. actives 0.53% (n = 220,000). AID 1274, 2008;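 active means inhibition above about 30%, limit read from the data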;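 further: 0% = p47phox with labelled peptide and 100% = labelled peptide alone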
PG9 Ab binder: binders of HIV-1 gp120 antibody PG9, primary screen, biochemical, TR-FRET. HIV-1 gp120 / PG9 antibody interaction. TR-FRET gp120-PG9 antibody binding. inhibition, % at 6.7 µM. actives 0.43% (n = 360,000); in the data active means inhibition above about 8.5%
Rev-erbA mod: modulators of Rev-erb alpha DNA binding, primary screen, biochemical, FITC-DNA, fluorescence polarization, uHTS | actives 0.79% (n = 370,000) | AID 1259318, 2017 | activity, % at 10 µM | Rev-erbα–FITC-DNA binding, 90 min;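 active means activity above about 14%, limit read from the data; passing the limit was not always enough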;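 further: 0% = DMSO wells with 35 nM protein and 100% = DMSO wells with 750 nM protein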
* hit, by the source's call; nt = no result shown. Only some compounds are listed: those with a hit (about 1.9% of all), similar ones and a draw of the others.

SMILES	aDG glyco up	EBNA-1 inh	ZTA counter	NCF1 inh	PG9 Ab binder	Rev-erbA mod
CN1CCN(Cc2c(O)ccc3occ(C(=O)c4ccccc4)c23)CC1	0	-4	-17	1	2	1
CC(CCN1CCC(C(O)(c2ccccc2)c2ccccc2)CC1)Oc1ccc(OC(F)(F)F)cc1 (stereo not given)	nt	nt	nt	nt	nt	0
CC[C@@]1(O)C(=O)OCc2c1cc1n(c2=O)Cc2c-1nc1cc(F)c(C)c3c1c2[C@@H](N)CC3	nt	nt	nt	nt	nt	-3
COc1ccc(C(=O)Cn2cnc3ccccc3c2=O)cc1OC	0	-4	3	nt	1	-3
CNc1snc(C)c1C(=O)OCC(=O)Nc1ccc(C)cc1F	2	nt	nt	nt	0	6
CN1CCN(C2=C(Cl)C(=O)C(c3cnc(N4CCCCC4)s3)=C(Cl)C2=O)CC1	0	-15	6	48*	nt	nt
C/C(N)=C(/C#N)C(=O)CSc1nnc(COc2cc(C)ccc2C)o1	0	38*	53*	-22	0	2
Cc1cc(C)c(OCC(=O)Nc2ccccc2N2CCOCC2)c(C)c1	0	-10	-8	41*	0	4
Cc1ccc(-c2nc(N)s[n+]2-c2ccccc2)cc1	0	-1	-7	93*	2	0
COc1ccc(N2CSC3=C(C#N)C(c4cc(OC)c(OC)cc4OC)CC(=O)N3C2)c(OC)c1 (stereo not given)	0	-6	1	33*	-1	7
COc1ccccc1C(=O)Nc1ccon1	0	3	5	-8	-3	-4
CCN1CCN(C2=C(NS(=O)(=O)c3ccc(Br)cc3)C(=O)c3ccccc3C2=O)CC1	7.7*	-7	7	nt	-10	5
CC(C)CCCC(C)[C@H]1CCC2C3CC=C4C[C@@H](O)CC[C@]4(C)C3CC[C@@]21C (stereo not given in full)	nt	nt	nt	nt	nt	2
CC1Cc2cc(/C(O)=C3/C(=O)C(=O)N(CCN4CCOCC4)C3c3cccc(Cl)c3)ccc2O1 (stereo not given)	0	-4	16	4	11*	-6
O=C(CCC(=O)OCC(=O)c1ccc(-c2ccccc2)cc1)Nc1cccc(Cl)c1	0	-4	-9	1	9.0*	5
CCc1ccc(-c2csc(NC(=O)Oc3ccccc3)n2)cc1	0	-3	-3	30*	-4	8
CC(C)(C)c1ccc(-c2nnc(SCC(=O)Nc3ccc(Oc4ccccc4)cc3)n2Cc2ccco2)cc1	nt	nt	nt	nt	nt	2
O=C1CCC[C@H]2C[C@H](NCc3ccc(F)cc3F)CC[C@]23CCCN13	nt	nt	nt	nt	nt	-3
O=[N+]([O-])c1ccc(NCCCN2CCC(C(O)(c3ccccc3)c3ccccc3)CC2)cc1	nt	nt	nt	nt	nt	4
CCOc1ccccc1NC(=O)C(Sc1ccccc1)c1ccccc1 (stereo not given)	1	-12	-17	53*	0	7
CN(C)S(=O)(=O)c1cccc(-n2sc3ccccc3c2=O)c1	0	-18	-14	93*	1	1
C=CCOc1ccc(CNc2nccs2)cc1OCC	0	-2	-14	-22	-2	7
CCCn1c(=O)c(C(=O)Nc2ccccc2C(=O)OC)c(O)c2ccccc21	1	4	-1	45*	1	4
CN1C2=NC(c3ccccc3)CC(=O)N2/C(=C\c2ccccc2)C1c1ccccc1C(F)(F)F (stereo not given)	nt	nt	nt	nt	nt	2
CC1(c2ccc(OC(F)F)cc2)NC(=O)N(CC(=O)Nc2ccccc2)C1=O (stereo not given)	0	-4	7	nt	1	4
O=C(O)c1cc(O)c2c(c1)[C@@H]([C@H]1c3cc(C(=O)O)cc(O)c3C(=O)c3c(O[C@@H]4O[C@H](CO)[C@@H](O)[C@H](O)[C@H]4O)cccc31)c1cccc(OC3O[C@H](CO)[C@@H](O)[C@H](O)[C@H]3O)c1C2=O (stereo not given in full)	0	94*	15	nt	1	-55
COc1ccc(CCN2CCC(Nc3nc4ccccc4n3Cc3ccc(F)cc3)CC2)cc1	0	2	-12	-7	1	-7
CN1CCN(CCCNC(=O)c2ccc(/C=C3/Sc4ccccc4N(Cc4cccc(Cl)c4)C3=O)cc2)CC1	0	nt	nt	78*	-1	-2

Screens: PubChem BioAssay, several laboratories
